Measured values taken from PubChem BioAssay (NCI).
Compounds without any hit were thinned out: in the full panel of roughly 83,000, 20% have a hit.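 Each cell line was grown in a 96-well plate and treated with one concentration of compound for 48 hours. Values below 10 were considered active.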 The source made the active and inactive calls.

system: CAKI-1 renal; test: NCI-60 one-dose screen, 48 h (100 = growth as untreated, 0 = no growth, -100 = all killed); details: 10 µM

Structure (SMILES)	growth
O=C1COc2ccccc2C(=O)N1CCCCN1CCCCC1	103% (inactive)
CCn1c(SCC(=O)c2ccc(Br)cc2)nnc1-c1cc2c([nH]c3ccccc32)c(-c2cccc(O)c2)n1	83.7% (inactive)
CC[C@H]1[C@@H]2C=C[C@@H]3[C@H]4C/C=C\C(=O)NCCC[C@@H]5NC(=O)/C(=C(O)/C=C/[C@@H]4C[C@@H]3[C@H]2C[C@H]1C)C5=O	-41.3% (active)
CCn1c(SC)nnc1-c1cc2c([nH]c3ccccc32)c(-c2cccc(O)c2)n1	25.3% (inactive)
Nc1ncnc2c1ncn2C1OC(COC(c2ccccc2)(c2ccccc2)c2ccccc2)C(O)C1O (stereo not drawn)	57.7% (inactive)
O=C(Nc1cccc(-n2ccc3c(NC(=O)c4ccccc4)nccc32)c1)c1cc(N2CCOCC2)cc(C(F)(F)F)c1	23.5% (inactive)
CCOC(=O)c1[nH]c(-c2ccc(Cl)cc2)cc1-c1cccnc1	28.3% (inactive)
O=c1c2ccccc2[nH]n1Cc1ccc2c(c1)OCO2	104% (inactive)
CCN(CC)CCN1C(=O)c2c(c3c4ccccc4[nH]c3c3[nH]c4ccccc4c23)C1=O	87.9% (inactive)
C=CCn1c(SCC(=O)Nc2ccc(C(=O)/C=C/c3cc(OC)c(OC)c(OC)c3)cc2)nnc1-c1ccc(OC)cc1	16.5% (inactive)

system: A498 renal; test: as above; details: 10 µM unless noted

Structure (SMILES)	growth
O=C(Nc1ccc(-n2ccc3c(NC(=O)c4ccccc4)ncnc32)cc1)c1ccc(Cl)c(C(F)(F)F)c1	80.1% (inactive)
CC12CCC3C(CCC4CC(O)CCC43C)C1C/C(=C/O)C(=O)O2 (stereo not drawn)	62.7% (inactive)
O=C1/C(=C/c2cccc3cnccc23)Cc2cc(F)ccc21	97.2% (inactive)
CCc1c(C)c2cc(-n3c(-c4ccc(OC)cc4)csc3=N)c(O)c(C)c2oc1=O	17.1% (inactive)
O=C(NCCNc1nccc(-c2c(-c3cccc(O)c3)nc3sccn23)n1)c1ccccc1O	104% (inactive)
NC(CCCC(N)C(=O)c1ccccc1)C(=O)O (stereo not drawn)	103% (inactive)
COc1ccc(-c2nnc(SCC(=O)N3CCN(c4cc5c(cc4F)c(=O)c(C(=O)O)cn5C4CC4)CC3)o2)cc1OC	96.7% (inactive)
CC(C)(C)C(=O)/C=c1/[nH]c(=O)/c(=C/c2ccccc2O)s1	55.6% (inactive)
O=C1c2ccccc2OC=C(c2ccccc2)N1CCCCN1CCCCC1	87.1% (inactive)
CNCCCOc1c(Br)cc(CCNC(=O)/C(Cc2cc(Br)c(OC)c(Br)c2)=N/O)cc1Br	31.9% (inactive)
COc1ccc(-c2nnc(SCC(=O)Nc3ccc(C(=O)/C=C/c4ccc(OC)c(OC)c4)cc3)o2)cc1	103% (inactive)
COc1cc(-c2nc(SCC(=O)Nc3ccc(C(C)=O)cc3)[nH]c(=O)c2C#N)cc(OC)c1OC	18.5% (inactive)
O=C1OC(N(Cc2ccc(Cl)cc2)c2ccccc2)c2ccccc21 (stereo not drawn)	90.1% (inactive)
O=C(NNC(=O)c1ccc([N+](=O)[O-])cc1)c1ccc([N+](=O)[O-])cc1	90.5% (inactive)
CCOC(=O)C1=C(N)Oc2cc(OC)ccc2C1c1ccc(F)c(F)c1 (stereo not drawn)	4.52% (active)
Cc1c(Cl)ccc2c(C(=O)Cl)cc(-c3ccccc3)nc12	84.4% (inactive)
CCCCCCCCCCCCCCCC(=O)NS(=O)(=O)OC[C@H]1O[C@@H](n2cnc3c(N)ncnc32)[C@H](O)[C@@H]1O	-95.6% (active)
COc1ccc(-c2nnc(NC(=O)CN3CCN(c4cc5c(cc4F)c(=O)c(C(=O)O)cn5C4CC4)CC3)s2)cc1OC	80.5% (inactive)
O=S(=O)(CCN1CCOCC1)Nc1cc(-c2ccc3ncnc(Nc4ccc(F)c(Cl)c4)c3c2)cnc1Cl	-40% (active)

Structure (SMILES)	growth
C[C@]12O[C@H]1[C@H](O)c1c(cc(O)c3c1C(=O)c1cccc(O)c1-3)C2=O	86.4% (inactive)
COc1ccc(OCC(O)CN2CCN(c3ccc(Cl)cc3)CC2)cc1 (stereo not drawn)	82.8% (inactive)
COc1ccc2c(c1)O/C(=C/c1ccc(OCC(=O)Nc3ccc(S(N)(=O)=O)cc3)cc1)C2=O	91.5% (inactive)
O=C1COc2ccccc2C(=O)N1CCCCN1CCCCC1	114% (inactive)
CCn1c(SCC(=O)c2ccc(Br)cc2)nnc1-c1cc2c([nH]c3ccccc32)c(-c2cccc(O)c2)n1	73.5% (inactive)
CC(C)CNCC(O)COc1ccc(C(C)(C)c2ccc(OCC(O)CNCC(C)C)cc2)cc1 (stereo not drawn)	59.8% (inactive)
CC[C@H]1[C@@H]2C=C[C@@H]3[C@H]4C/C=C\C(=O)NCCC[C@@H]5NC(=O)/C(=C(O)/C=C/[C@@H]4C[C@@H]3[C@H]2C[C@H]1C)C5=O	-18.4% (active)
Cc1cc(-c2ccccc2)nc2ccccc12	106% (inactive)
CCn1c(SC)nnc1-c1cc2c([nH]c3ccccc32)c(-c2cccc(O)c2)n1	-2.24% (active)
O=C(O)c1ccc(-c2nn(-c3ccc(C(=O)O)cc3)cc2/C=N/Nc2c(F)c(F)cc(F)c2F)cc1	115% (inactive)
CCN(CC)CCNCC(O)Cc1ccc(OC)cc1 (stereo not drawn)	109% (inactive)
Nc1ncnc2c1ncn2C1OC(COC(c2ccccc2)(c2ccccc2)c2ccccc2)C(O)C1O (stereo not drawn)	103% (inactive)
O=C(Nc1cccc(-n2ccc3c(NC(=O)c4ccccc4)nccc32)c1)c1cc(N2CCOCC2)cc(C(F)(F)F)c1	6.2% (active)
Nn1c(CN2CCN(c3cc4c(cc3F)c(=O)c(C(=O)O)cn4C3CC3)CC2)n[nH]c1=S	97.7% (inactive)
CCOC(=O)c1[nH]c(-c2ccc(Cl)cc2)cc1-c1cccnc1	-9.26% (active)
O=c1c2ccccc2[nH]n1Cc1ccc2c(c1)OCO2	90.3% (inactive)
Cc1ncc(CO)c(C(=O)O)c1O	99.5% (inactive)
CCN(CC)CCN1C(=O)c2c(c3c4ccccc4[nH]c3c3[nH]c4ccccc4c23)C1=O	67.7% (inactive)
C=CCn1c(SCC(=O)Nc2ccc(C(=O)/C=C/c3cc(OC)c(OC)c(OC)c3)cc2)nnc1-c1ccc(OC)cc1	-3.03% (active)
